# Columns and labels:
# [1] = biological target: T1, Testis-specific serine/threonine-protein kinase 2 (Homo sapiens) (UniProt Q96PF2); conditions: at 1 µM
# T1 sequence (whole entry): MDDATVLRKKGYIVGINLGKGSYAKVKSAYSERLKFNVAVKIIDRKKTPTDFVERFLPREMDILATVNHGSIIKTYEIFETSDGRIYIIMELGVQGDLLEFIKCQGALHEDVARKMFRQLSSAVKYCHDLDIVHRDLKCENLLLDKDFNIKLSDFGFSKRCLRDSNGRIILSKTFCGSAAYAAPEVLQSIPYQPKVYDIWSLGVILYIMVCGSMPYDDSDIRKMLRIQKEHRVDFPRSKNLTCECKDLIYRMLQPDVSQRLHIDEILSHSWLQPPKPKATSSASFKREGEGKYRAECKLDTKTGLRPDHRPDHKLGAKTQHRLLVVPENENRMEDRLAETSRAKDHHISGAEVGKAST
# [2] = biological target: T2, Tyrosine-protein kinase Mer (Homo sapiens) (UniProt Q12866); conditions: at 1 µM
# T2 sequence (whole entry): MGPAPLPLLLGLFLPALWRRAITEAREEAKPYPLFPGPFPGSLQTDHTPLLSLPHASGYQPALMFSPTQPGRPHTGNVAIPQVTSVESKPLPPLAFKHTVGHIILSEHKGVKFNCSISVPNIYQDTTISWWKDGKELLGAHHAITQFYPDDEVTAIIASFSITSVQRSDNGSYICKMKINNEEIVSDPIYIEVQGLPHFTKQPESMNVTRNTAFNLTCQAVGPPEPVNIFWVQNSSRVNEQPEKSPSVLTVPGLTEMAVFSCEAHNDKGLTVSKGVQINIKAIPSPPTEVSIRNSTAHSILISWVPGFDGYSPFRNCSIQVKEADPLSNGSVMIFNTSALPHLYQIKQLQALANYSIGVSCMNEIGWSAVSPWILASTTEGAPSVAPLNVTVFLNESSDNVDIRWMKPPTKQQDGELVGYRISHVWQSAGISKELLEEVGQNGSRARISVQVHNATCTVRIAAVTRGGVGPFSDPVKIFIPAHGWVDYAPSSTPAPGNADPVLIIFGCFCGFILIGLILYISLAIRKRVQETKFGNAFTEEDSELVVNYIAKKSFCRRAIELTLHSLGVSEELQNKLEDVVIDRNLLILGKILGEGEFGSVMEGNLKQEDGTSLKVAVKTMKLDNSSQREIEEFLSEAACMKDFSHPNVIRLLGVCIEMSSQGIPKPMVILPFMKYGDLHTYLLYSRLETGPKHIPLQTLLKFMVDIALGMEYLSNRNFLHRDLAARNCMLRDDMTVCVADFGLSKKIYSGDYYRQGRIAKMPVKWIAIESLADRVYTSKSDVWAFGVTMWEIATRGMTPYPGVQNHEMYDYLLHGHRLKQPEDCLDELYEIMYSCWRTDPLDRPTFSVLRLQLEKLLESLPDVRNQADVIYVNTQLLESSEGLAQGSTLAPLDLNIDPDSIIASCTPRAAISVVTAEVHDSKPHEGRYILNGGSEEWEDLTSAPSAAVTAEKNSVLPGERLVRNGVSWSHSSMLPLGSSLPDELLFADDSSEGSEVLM
# [3] = biological target: T2, Tyrosine-protein kinase Mer (Homo sapiens); conditions: at 10 µM
# [4] = biological target: Hepatocyte growth factor receptor (Homo sapiens) (UniProt P08581); conditions: at 1 µM
# Sequence of Hepatocyte growth factor receptor (Homo sapiens) (P08581 whole entry): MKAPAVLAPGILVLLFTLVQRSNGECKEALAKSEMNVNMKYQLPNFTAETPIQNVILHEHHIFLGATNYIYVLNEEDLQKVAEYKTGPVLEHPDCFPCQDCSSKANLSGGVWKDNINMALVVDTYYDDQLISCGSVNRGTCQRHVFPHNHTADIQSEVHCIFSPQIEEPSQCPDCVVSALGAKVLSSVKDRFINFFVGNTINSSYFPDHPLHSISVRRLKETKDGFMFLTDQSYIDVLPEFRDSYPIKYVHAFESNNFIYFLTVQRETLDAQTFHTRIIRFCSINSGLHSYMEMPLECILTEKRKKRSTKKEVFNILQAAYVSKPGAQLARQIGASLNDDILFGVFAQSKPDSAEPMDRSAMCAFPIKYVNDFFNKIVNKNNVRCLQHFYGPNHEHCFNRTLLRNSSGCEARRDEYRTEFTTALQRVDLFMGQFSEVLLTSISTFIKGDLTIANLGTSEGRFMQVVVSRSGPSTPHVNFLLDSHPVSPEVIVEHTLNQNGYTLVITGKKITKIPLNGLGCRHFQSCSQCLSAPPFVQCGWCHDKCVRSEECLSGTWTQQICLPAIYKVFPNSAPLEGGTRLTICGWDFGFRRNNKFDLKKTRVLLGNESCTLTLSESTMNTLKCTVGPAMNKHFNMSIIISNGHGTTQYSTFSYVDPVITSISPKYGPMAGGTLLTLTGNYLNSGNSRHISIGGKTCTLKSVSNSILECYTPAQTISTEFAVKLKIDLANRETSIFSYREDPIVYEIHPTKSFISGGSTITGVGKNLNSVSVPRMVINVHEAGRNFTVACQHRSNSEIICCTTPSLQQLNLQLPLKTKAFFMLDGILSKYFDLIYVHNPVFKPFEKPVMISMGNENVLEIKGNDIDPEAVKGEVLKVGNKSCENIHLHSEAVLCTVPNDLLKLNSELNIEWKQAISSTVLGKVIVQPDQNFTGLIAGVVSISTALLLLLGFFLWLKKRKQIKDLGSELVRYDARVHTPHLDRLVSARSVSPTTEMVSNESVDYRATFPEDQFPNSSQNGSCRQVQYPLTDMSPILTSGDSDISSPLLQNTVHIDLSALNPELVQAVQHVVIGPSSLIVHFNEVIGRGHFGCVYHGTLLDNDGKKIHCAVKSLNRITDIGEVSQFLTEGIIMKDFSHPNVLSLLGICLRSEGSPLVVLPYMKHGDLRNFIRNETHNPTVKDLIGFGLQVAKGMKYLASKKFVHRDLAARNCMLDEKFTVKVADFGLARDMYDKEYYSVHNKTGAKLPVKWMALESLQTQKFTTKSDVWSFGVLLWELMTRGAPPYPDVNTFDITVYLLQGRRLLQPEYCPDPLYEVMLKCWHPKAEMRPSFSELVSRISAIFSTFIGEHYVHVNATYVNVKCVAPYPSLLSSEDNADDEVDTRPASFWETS
# [5] = biological target: Hepatocyte growth factor receptor (Homo sapiens) (UniProt P08581); conditions: at 10 µM
# [6] = biological target: MAP kinase-interacting serine/threonine-protein kinase 2 (Homo sapiens) (UniProt Q9HBH9); conditions: at 1 µM
# Sequence of MAP kinase-interacting serine/threonine-protein kinase 2 (Homo sapiens) (Q9HBH9 whole entry, looked up): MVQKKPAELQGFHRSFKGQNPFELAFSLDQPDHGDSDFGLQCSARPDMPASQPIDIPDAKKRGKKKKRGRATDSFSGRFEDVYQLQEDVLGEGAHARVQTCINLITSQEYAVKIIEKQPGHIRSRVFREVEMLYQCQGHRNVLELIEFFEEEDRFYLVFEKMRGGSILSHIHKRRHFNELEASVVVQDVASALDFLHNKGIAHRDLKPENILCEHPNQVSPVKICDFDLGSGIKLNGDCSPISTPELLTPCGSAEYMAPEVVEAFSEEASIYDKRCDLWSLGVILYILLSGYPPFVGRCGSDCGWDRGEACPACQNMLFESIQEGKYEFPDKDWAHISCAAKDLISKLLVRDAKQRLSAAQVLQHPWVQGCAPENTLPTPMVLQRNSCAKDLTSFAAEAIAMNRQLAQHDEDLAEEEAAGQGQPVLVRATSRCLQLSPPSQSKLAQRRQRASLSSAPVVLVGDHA
# [7] = biological target: MAP kinase-interacting serine/threonine-protein kinase 2 (Homo sapiens) (UniProt Q9HBH9); conditions: at 10 µM
# [8] = biological target: T3, Muscle, skeletal receptor tyrosine-protein kinase (Homo sapiens) (UniProt O15146); conditions: at 1 µM
# T3 sequence (whole entry): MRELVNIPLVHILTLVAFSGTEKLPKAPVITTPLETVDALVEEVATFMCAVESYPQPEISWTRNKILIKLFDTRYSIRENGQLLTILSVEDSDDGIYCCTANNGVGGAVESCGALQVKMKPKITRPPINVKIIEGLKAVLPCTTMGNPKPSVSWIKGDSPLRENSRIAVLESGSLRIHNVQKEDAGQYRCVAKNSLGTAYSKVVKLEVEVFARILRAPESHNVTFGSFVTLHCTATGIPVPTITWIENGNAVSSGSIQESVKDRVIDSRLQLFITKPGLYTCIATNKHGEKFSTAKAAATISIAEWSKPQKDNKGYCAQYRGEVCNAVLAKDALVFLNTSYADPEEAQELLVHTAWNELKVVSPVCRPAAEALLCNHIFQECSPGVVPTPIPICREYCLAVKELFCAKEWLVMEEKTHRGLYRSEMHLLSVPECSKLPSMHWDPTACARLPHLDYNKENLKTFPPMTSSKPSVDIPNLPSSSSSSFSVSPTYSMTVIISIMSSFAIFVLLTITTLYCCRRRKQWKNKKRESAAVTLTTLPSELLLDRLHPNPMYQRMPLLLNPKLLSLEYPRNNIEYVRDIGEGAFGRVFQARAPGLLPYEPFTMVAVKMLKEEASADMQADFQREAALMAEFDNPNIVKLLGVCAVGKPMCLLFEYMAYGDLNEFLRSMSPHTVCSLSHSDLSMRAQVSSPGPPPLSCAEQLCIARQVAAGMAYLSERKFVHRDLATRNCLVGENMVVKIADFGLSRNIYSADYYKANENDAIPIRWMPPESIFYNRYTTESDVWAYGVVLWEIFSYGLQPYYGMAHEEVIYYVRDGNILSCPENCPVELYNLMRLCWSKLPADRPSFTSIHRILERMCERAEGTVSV
# [9] = biological target: T3, Muscle, skeletal receptor tyrosine-protein kinase (Homo sapiens); conditions: at 10 µM
# [10] = biological target: T4, Serine/threonine-protein kinase Nek11 (Homo sapiens) (UniProt Q8NG66); conditions: at 1 µM
# T4 sequence (whole entry): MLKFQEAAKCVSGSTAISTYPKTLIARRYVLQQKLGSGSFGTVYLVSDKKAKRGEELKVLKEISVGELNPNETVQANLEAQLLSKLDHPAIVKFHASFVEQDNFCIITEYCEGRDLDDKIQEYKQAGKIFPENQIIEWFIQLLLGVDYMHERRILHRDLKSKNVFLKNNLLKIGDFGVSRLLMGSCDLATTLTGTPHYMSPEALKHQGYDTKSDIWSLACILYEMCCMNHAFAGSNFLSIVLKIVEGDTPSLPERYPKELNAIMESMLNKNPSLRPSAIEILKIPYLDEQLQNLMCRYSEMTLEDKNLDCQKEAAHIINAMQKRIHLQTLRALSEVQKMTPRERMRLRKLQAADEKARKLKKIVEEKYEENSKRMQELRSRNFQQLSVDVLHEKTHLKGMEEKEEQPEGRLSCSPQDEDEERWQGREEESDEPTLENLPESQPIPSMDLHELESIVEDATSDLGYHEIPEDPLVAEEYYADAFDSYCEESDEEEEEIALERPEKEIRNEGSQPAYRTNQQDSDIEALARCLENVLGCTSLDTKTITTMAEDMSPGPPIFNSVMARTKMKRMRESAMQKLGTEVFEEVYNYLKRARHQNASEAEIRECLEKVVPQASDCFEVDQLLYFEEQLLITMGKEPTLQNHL
# [11] = biological target: T4, Serine/threonine-protein kinase Nek11 (Homo sapiens); conditions: at 10 µM
# [12] = biological target: T5, Serine/threonine-protein kinase Nek2 (Homo sapiens) (UniProt P51955); conditions: at 1 µM
# T5 sequence (whole entry): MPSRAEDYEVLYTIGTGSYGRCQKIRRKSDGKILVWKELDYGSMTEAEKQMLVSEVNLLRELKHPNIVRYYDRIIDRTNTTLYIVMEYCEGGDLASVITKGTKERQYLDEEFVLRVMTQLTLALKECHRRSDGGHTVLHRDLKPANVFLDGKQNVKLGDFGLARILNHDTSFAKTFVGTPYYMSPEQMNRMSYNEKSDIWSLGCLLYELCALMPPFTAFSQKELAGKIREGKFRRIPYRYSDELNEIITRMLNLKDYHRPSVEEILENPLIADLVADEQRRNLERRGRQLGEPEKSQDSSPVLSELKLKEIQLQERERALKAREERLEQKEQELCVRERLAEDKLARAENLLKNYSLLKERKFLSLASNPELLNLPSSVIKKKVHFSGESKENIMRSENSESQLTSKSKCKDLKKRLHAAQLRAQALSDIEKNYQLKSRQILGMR
# [13] = biological target: T5, Serine/threonine-protein kinase Nek2 (Homo sapiens); conditions: at 10 µM
# [14] = biological target: T6, Serine/threonine-protein kinase Nek3 (Homo sapiens) (UniProt P51956); conditions: at 1 µM
# T6 sequence (whole entry): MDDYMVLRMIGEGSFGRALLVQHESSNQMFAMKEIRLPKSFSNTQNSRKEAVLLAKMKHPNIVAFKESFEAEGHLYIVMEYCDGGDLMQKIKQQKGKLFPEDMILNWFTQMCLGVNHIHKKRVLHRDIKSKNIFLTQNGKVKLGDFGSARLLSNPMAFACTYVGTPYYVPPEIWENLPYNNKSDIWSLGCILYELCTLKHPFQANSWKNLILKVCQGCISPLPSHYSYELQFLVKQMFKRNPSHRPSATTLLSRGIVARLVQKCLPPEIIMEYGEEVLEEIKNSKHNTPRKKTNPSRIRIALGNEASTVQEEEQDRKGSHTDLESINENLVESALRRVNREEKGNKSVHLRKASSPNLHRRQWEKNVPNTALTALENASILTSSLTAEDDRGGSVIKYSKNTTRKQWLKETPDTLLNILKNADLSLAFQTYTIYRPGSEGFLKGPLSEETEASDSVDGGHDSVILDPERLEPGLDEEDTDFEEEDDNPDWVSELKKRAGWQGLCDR
# [15] = biological target: T6, Serine/threonine-protein kinase Nek3 (Homo sapiens); conditions: at 10 µM
# [16] = biological target: Serine/threonine-protein kinase tousled-like 2 (Homo sapiens) (UniProt Q86UE8); conditions: at 1 µM
# Sequence of Serine/threonine-protein kinase tousled-like 2 (Homo sapiens) (Q86UE8 whole entry, looked up): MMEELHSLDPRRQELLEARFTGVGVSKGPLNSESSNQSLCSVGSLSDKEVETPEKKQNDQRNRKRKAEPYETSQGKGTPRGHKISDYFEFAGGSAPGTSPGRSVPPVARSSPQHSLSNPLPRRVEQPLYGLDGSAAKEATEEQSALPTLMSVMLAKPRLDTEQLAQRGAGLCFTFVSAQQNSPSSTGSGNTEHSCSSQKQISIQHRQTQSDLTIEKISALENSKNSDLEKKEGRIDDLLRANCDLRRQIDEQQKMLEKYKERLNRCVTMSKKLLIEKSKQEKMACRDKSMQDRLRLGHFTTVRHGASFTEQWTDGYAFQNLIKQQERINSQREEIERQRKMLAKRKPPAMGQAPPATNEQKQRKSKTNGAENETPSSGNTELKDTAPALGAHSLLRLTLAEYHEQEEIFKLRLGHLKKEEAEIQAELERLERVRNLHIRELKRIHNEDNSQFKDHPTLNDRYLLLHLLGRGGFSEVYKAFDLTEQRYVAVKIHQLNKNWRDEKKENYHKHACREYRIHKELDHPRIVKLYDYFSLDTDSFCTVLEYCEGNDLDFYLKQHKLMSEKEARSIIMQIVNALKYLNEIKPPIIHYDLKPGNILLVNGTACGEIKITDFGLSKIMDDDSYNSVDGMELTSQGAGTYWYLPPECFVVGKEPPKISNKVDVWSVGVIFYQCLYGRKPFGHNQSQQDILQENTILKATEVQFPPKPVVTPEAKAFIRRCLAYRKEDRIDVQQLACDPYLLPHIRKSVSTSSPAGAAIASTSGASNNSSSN
# [17] = biological target: Serine/threonine-protein kinase tousled-like 2 (Homo sapiens) (UniProt Q86UE8); conditions: at 10 µM
# [18] = biological target: T7, Testis-specific serine/threonine-protein kinase 1 (Homo sapiens) (UniProt Q9BXA7); conditions: at 1 µM
# T7 sequence (whole entry): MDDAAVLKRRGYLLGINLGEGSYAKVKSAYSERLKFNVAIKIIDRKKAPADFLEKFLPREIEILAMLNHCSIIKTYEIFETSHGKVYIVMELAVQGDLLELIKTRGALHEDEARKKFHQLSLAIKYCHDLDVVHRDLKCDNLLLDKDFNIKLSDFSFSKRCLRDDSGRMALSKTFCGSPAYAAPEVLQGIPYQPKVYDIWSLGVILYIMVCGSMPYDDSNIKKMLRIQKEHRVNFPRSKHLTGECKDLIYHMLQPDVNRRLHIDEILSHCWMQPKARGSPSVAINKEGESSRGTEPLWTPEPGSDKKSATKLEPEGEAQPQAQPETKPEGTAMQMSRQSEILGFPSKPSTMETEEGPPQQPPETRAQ
# [19] = biological target: T7, Testis-specific serine/threonine-protein kinase 1 (Homo sapiens); conditions: at 10 µM
# [20] = biological target: T1, Testis-specific serine/threonine-protein kinase 2 (Homo sapiens); conditions: at 10 µM
smiles,measurement,setting,value
O=c1cc(N2CCNCC2)oc2c(-c3ccccc3)cccc12,residual activity,[1],92%
O=C(Nc1nc2ccccc2n1CCN1CCOCC1)c1cccc([N+](=O)[O-])c1,residual activity,[1],102%
O=C(O)c1ccc2c3c1cccc3c(=O)n1c3ccccc3nc21,residual activity,[1],118%
Oc1n[nH]c2nnc(-c3c(-c4ccccc4)nn4ccccc34)cc12,residual activity,[1],95%
COC(=O)[C@@]1(O)C[C@H]2O[C@]1(C)n1c3ccccc3c3c4c(c5c6ccccc6n2c5c31)C(=O)NC4,residual activity,[2],2%
same,residual activity,[3],0%
same,residual activity,[4],6%
same,residual activity,[5],13%
same,residual activity,[6],0%
same,residual activity,[7],0%
same,residual activity,[8],18%
same,residual activity,[9],2%
same,residual activity,[10],34%
same,residual activity,[11],9%
same,residual activity,[12],75%
same,residual activity,[13],29%
same,residual activity,[14],65%
same,residual activity,[15],53%
same,residual activity,[16],1%
same,residual activity,[17],0%
same,residual activity,[18],-1%
same,residual activity,[19],0%
same,residual activity,[1],8%
same,residual activity,[20],0%

# Reference: ChEMBL document CHEMBL2218924, “A broad activity screen in support of a chemogenomic map for kinase signalling research and drug discovery” (Biochem J, 2013)
